In all, about 33,000 sequences were measured (“E-score (-0.5 to 0.5)”: median about -0.035, highest 2% from about 0.35 on). The sample holds the highest values, similar sequences and a random draw of the others, so the mix is not that of the screen.
Biological target: T1, Pdr3 (UniProt P33200)
T1 sequence: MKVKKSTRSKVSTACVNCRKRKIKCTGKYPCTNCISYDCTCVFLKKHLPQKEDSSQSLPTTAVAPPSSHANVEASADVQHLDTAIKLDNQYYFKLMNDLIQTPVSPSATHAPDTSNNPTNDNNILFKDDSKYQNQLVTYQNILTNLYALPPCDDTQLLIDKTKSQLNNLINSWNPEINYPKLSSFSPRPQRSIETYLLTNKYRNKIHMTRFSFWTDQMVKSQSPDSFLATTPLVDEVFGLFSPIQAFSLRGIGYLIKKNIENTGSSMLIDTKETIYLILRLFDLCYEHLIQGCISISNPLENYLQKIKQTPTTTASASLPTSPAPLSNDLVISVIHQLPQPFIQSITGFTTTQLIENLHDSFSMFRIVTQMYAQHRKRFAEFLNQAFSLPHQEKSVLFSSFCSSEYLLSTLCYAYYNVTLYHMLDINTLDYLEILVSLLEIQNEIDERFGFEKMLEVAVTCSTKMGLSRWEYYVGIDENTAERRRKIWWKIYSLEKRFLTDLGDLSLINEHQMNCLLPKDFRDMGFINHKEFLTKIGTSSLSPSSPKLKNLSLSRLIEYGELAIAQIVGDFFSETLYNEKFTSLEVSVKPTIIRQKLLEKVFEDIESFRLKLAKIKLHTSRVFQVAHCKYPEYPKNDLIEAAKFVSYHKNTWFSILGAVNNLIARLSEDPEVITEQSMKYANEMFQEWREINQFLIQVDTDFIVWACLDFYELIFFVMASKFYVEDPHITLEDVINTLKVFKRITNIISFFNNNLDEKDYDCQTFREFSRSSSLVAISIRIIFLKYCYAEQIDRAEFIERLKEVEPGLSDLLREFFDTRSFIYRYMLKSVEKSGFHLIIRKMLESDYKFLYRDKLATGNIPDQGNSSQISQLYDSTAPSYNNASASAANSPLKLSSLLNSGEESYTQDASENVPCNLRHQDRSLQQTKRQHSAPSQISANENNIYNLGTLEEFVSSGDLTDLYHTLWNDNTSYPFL
Test: PBM E-score (8-mer binding enrichment) (E-score (-0.5 to 0.5)); higher = stronger / more preferred TF binding
Details: protein concentration: 200 nM; construct: GST-full length
In short: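 Universal all-10-mer Agilent arrays, double-stranded by primer extension on fresh or once-stripped slides, were probed with about 100-200 nM GST-tagged yeast transcription factors made by PURExpress. Fluorescent anti-GST detected bound protein, and masliner normalised the scans. E-scores from the Universal PBM Analysis Suite were given to each ungapped eight-base word pooled with its reverse complement.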

First: GCCGTCGA
Second: CCCGTCGA
The “PBM E-score” value of the first is lower: 0.104 for the first, 0.215 for the second.

Going from TCCGTCGA to ACCGTCAA, the “PBM E-score” value falls from 0.39 to -0.00477.

Compared with GCCGTCAA, AAGCGAAG is lower in “PBM E-score” value: -0.048 for the first, -0.0806 for the second.

Going from ACCAGTAT to AGTTGGTA, the “PBM E-score” value falls from 0.0888 to -0.111.

Compared with GTCATCCA, AACGGACT is higher in “PBM E-score” value: -0.0723 for the first, 0.0833 for the second.

First: AACGGAGC
Second: AATGGAAG
The “PBM E-score” value of the first is higher: 0.275 for the first, 0.0364 for the second.

Going from AACGGAGG to AACGGTAT, the “PBM E-score” value falls from 0.185 to -0.0131.

Compared with AACGGAGT, AACGGAAG is higher in “PBM E-score” value: 0.373 for the first, 0.423 for the second.

Going from AACGGTAG to AACGGAAT, the “PBM E-score” value rises from 0.0653 to 0.468.

Compared with ACTTTCGA, AAAGTTCC is higher in “PBM E-score” value: -0.0188 for the first, 0.2 for the second.

Going from GGCGGGGA to ATTAGCAG, the “PBM E-score” value falls from 0.292 to -0.0762.

Going from ATGCGCAT to AATCCTCA, the “PBM E-score” value falls from 0.165 to -0.244.

Compared with ACTATCCC, AACGACCG is lower in “PBM E-score” value: 0.165 for the first, -0.146 for the second.

Going from CCAATTAC to GAGATAAA, the “PBM E-score” value rises from -0.099 to 0.122.

Going from AACGCGGC to AACGCGGA, the “PBM E-score” value rises from 0.123 to 0.358.

Going from CACGCGGA to CACGCGGG, the “PBM E-score” value falls from 0.38 to 0.0841.

Going from AACGCGGG to CACGCGGC, the “PBM E-score” value falls from 0.332 to -0.00292.

Going from ATGTACCG to GAGTGCTA, the “PBM E-score” value falls from -0.0139 to -0.0621.

Compared with CTGGGAGC, CAAAAAAA is higher in “PBM E-score” value: -0.192 for the first, 0.211 for the second.

Compared with AAGCAAAG, CACAGCAG is lower in “PBM E-score” value: -0.213 for the first, -0.234 for the second.

Compared with GCAGCCAC, ATGCACAA is lower in “PBM E-score” value: 0.0849 for the first, -0.0898 for the second.

First: ACGGACAC
Second: CTCTCGAA
The “PBM E-score” value of the first is higher: 0.321 for the first, -0.197 for the second.

Going from ATCTCGGG to CTCTCGGA, the “PBM E-score” value rises from 0.278 to 0.358.

Going from GTCTCGGA to ATCTCGGA, the “PBM E-score” value rises from 0.306 to 0.376.

First: CTCTCGGC
Second: CCGTTTTC
The “PBM E-score” value of the first is lower: 0.118 for the first, 0.202 for the second.

First: CCGGGGAG
Second: CCCGGGAA
The “PBM E-score” value of the first is lower: 0.332 for the first, 0.443 for the second.

First: CCCGGGGA
Second: CCCGGGGC
The “PBM E-score” value of the first is higher: 0.414 for the first, 0.338 for the second.

Compared with CCCGGGAG, ACCGGGAG is lower in “PBM E-score” value: 0.397 for the first, 0.144 for the second.

First: GCCGGGAC
Second: CCCGGGAC
The “PBM E-score” value of the first is lower: 0.316 for the first, 0.451 for the second.

Compared with CCTGGGAA, CACGGGAG is higher in “PBM E-score” value: -0.0887 for the first, 0.0682 for the second.

First: CCGGGGGA
Second: CCGGGGAC
The “PBM E-score” value of the first is higher: 0.311 for the first, 0.234 for the second.

Compared with CCTCTACC, AGCGAGCA is lower in “PBM E-score” value: -0.104 for the first, -0.189 for the second.

Compared with ATAATCAT, AGTCTTAG is lower in “PBM E-score” value: 0.0794 for the first, -0.224 for the second.

Going from CGATTCGA to AGTGTCGA, the “PBM E-score” value falls from 0.143 to 0.0406.

Going from ATGACCAA to ATGCCCTC, the “PBM E-score” value falls from -0.0317 to -0.0557.

Compared with AGCTAAAT, ACAGTTAC is higher in “PBM E-score” value: -0.165 for the first, -0.111 for the second.

Going from CGCTATCC to AACGAGAA, the “PBM E-score” value falls from 0.158 to -0.0948.

Going from CAAGGGCA to AGGCACGC, the “PBM E-score” value rises from -0.0651 to 0.049.

First: GGCGGCCC
Second: CTCACCAA
The “PBM E-score” value of the first is lower: -0.00494 for the first, 0.136 for the second.

Going from AAGCGGTC to CCGGGGAA, the “PBM E-score” value rises from 0.00531 to 0.356.

Compared with TCCCGGGA, CCCCGGCA is lower in “PBM E-score” value: 0.485 for the first, 0.189 for the second.

Going from TCCGGGAA to CCCCGGGA, the “PBM E-score” value rises from 0.386 to 0.417.

Going from CCCCGGTA to TCCCGGCA, the “PBM E-score” value rises from 0.122 to 0.323.

Reference: the supplement of paper PMC3334620
